Activity calls are given as the source filed them. Rule for the calls: active = hit-call score of the fitted dose curve at least 0.9, where 1 is the maximum; inconclusive = response in the unintended direction; inactive = score below 0.9.
tested on: DIO3 (gene 1735); assay: CCTE_GLTED_hDIO3: CCTE's human Deiodinase 3 (DIO3) Inhibition Assay, Great Lakes Toxicology and Ecology Division (GLTED) Lab (AID 2284055);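 for AC50: potency is for inhibition seen as loss of released iodide signal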
Description: CCTE_GLTED_hDIO3 is a cell-free, single-readout assay designed to test the inhibitory activity of chemicals toward human iodothyronine Deiodinase type 3 (DIO3) enzyme. Enzyme is incubated in presence of test chemical for 3 hours during which uninhibited enzyme liberates free iodide from substrate. Free iodide is measured in a second step using the Sandell-Kolthoff method.CCTE_GLTED_hDIO3 is the assay component measured from the CCTE_GLTED_hDIO3 assay. It is designed to make measurements of enzyme activity, a form of enzyme reporter, as detected with absorbance signals by spectrophotometry.Data from the assay component CCTE_GLTED_hDIO3 was analyzed into 1 assay endpoint. This assay endpoint, CCTE_GLTED_hDIO3, was analyzed in the positive analysis fitting direction relative to DMSO as the negative control and baseline of activity. Using a type of enzyme reporter, loss-of-signal activity can be used to understand changes in the enzymatic activity as they relate to the gene DIO3. Furthermore, this assay endpoint can be referred to as a primary readout, because the performed assay has only produced 1 assay endpoint. To generalize the intended target to other relatable targets, this assay endpoint is annotated to the 'deiodinase' intended target family, where the subfamily is 'deiodinase Type 3'.
[…] assay, developed at Great Lakes Toxicology and Ecology Division (GLTED) within the EPA's Center for Computational Toxicology and Exposure (CCTE), is designed to test the chemicals' ability to inhibit DIO3. Assay uses human deiodinase type 3 (DIO3) enzyme produced with adenovirus expression system. Assay is based on iodide release measured by the Sandell-Kolthoff method and is run in 96-well plate format with assay plates run in triplicate (n=3). The method used for the deiodinase assay was largely based on Renko et al. (2012, 2015). These works describe the utilization of the SK reaction to measure deiodinase-liberated iodide in a 96-well-plate format. The SK reaction is based on the reduction of the yellow-colored cerium IV to the non-colored cerium III by arsenic, with the rate of this reaction increased in the presence of iodide in a concentration-dependent manner (Sandell and Kolthoff, 1937). Iodinated test chemicals can interfere as competitive inhibitors, or if the stock chemical has contaminating free-iodide present. Other chemicals, e.g.: nitrite, iron, and thiocyanate can interfere with the Sandell-Kolthoff reaction (see Sandell and Kolthoff, 1937).

Row | SMILES | AC50 | outcome
1 | Cc1ccc(-c2cc(C(F)(F)F)nn2-c2ccc(S(N)(=O)=O)cc2)cc1 | 172 µM (active) | 
2 | CCCCCCC(C=O)=Cc1ccccc1 | 3.29 µM (active) | 
3 | S=c1[nH]c2ccccc2s1 | 73.2 µM (active) | 
4 | CN(C)CCCN1c2ccccc2Sc2ccc(Cl)cc21 | 158 µM (active) | 
5 | CCCCCCCCCCCCCCOS(=O)(=O)O | 18.5 µM (active) | 
6 | O=Cc1ccccc1C=O | 2.92 µM (active) | 
7 | CCCCCCCCCCCCCCCCO |  | inactive
8 | CC(=O)O[C@]1(C(C)=O)CC[C@H]2[C@@H]3C=C(Cl)C4=CC(=O)[C@@H]5C[C@@H]5[C@]4(C)[C@H]3CC[C@@]21C | 5.1 µM (active) | 
9 | O=C(Oc1ccccc1)c1cccc(C(=O)Oc2ccccc2)c1 | 64.5 µM (active) | 
10 | Cc1c(C)c2c(c(C)c1O)CCC(C)(COc1ccc(CC3SC(=O)NC3=O)cc1)O2 (stereo not given) | 95.1 µM (active) | 
